Our source for the outcome and AC50 values is PubChem BioAssay (EPA / NIEHS).

Inconclusive results are not listed. Calls of active or inactive are those of the source. The calls were made as follows: active = hit-call score of the fitted dose curve at least 0.9, where 1 is the maximum; inconclusive = response in the unintended direction; inactive = score below 0.9.

Androgen receptor (Homo sapiens), sequence (P10275 whole entry, looked up): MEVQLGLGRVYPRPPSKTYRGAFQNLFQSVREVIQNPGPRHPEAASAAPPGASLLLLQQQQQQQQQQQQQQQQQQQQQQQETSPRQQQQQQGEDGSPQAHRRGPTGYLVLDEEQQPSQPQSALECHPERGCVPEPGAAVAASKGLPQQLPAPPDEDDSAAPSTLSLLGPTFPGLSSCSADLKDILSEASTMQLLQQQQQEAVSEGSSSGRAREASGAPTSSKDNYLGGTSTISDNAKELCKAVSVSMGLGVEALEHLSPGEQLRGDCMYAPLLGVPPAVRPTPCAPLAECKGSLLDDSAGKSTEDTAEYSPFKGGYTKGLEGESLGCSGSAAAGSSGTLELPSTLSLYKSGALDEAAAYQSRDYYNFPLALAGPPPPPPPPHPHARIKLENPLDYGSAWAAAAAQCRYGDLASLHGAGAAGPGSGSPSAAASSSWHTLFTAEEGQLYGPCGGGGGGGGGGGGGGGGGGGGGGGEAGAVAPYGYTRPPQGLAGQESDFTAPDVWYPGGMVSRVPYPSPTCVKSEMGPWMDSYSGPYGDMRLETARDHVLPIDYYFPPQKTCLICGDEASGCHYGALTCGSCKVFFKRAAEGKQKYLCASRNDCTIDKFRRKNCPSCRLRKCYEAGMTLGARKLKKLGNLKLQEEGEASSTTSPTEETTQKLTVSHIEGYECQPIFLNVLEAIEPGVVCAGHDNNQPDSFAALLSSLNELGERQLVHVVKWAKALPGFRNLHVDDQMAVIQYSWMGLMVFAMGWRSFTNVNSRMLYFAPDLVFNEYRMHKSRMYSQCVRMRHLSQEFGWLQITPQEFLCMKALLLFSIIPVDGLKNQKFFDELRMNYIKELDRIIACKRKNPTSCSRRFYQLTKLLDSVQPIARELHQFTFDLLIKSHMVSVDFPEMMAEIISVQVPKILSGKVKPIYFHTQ

In the assay the target is Androgen receptor (Homo sapiens) (UniProt P10275). Briefly: ATG_AR_TRANS: Attagene TRANS-FACTORIAL HepG2 Assay for human Androgen Receptor (AR) (AID 2282973). The settings on record: HepG2 Attagene TRANS-FACTORIAL AR reporter transcription. On the procedure:
ATG_TRANS is a cell-based, multiplexed-readout assay that uses HepG2, a human liver cell line, with measurements taken at 24 hours after chemical dosing in a 24-well plate.ATG_AR_TRANS is one of 30 assay component(s) measured or calculated from the ATG_TRANS assay. It is designed to make measurements of mRNA induction, a form of inducible reporter, as detected with fluorescence intensity signals by Reverse transcription polymerase chain reaction (RT-PCR) and Capillary electrophoresis technology.Data from the assay component ATG_AR_TRANS was analyzed into 1 assay endpoint. This assay endpoint, ATG_AR_TRANS, was analyzed in the positive analysis fitting direction relative to DMSO as the negative control and baseline of activity. Using a type of inducible reporter, measures of mRNA for gain-of-signal activity can be used to understand the reporter gene at the transcription factor-level as they relate to the gene AR. Furthermore, this assay endpoint can be referred to as a primary readout, because this assay has produced multiple assay endpoints where this one serves a reporter gene function. To generalize the intended target to other relatable targets, this assay endpoint is annotated to the nuclear receptor intended target family, where the subfamily is steroidal.
Human liver HepG2 cells are transiently transfected with multiple reporter transcription units (MRTUs) in 6-well plates using FuGene 6 reagent (Roche; 3 ml FuGene/1 mg DNA). The MRTU constructs are regulated by a cis-regulating element (promoter). […] A major difference between the CIS and TRANS system is that in CIS activities of endogenous TFs are measured, whereas the TRANS assay evaluates changes in activities of exogenous, chimeric NR-Gal4 proteins. […] At the end of 24 hour incubation, total RNA was isolated using TriZol reagent (Invitrogen). The isolated RNA is then reverse-transcribed using oligo(dT) primer and Mo-MLV reverse transcriptase (Invitrogen) with DNAse I (Ambion) treatment for 30 min. The one-tenth of the produced cDNA was amplified by PCR using Taq DNA polymerase (Invitrogen) and two reporter sequence-specific primers. The PCR products were fluorescently labeled by primer extension with 6-arboxyfluorescein (6-FAM) 5'-labeled reporter sequence-specific primer (2 min at 95 C, 20 s at 68 C and 10 min at 72 C) and these products were digested with 5U of HpaI (New England Biolabs) for 2h at 37 C. The fragments were purified using Qiaquick PCR columns (Qiagen), analyzed on an ABI 3130xL genetic analyzer (Applied Biosystems) with peak positions identified by using a set of X-rhodamine (ROX)-labeled MapMarker1000 molecular weight standards (BioVentures). The raw capillary electrophoresis data was processed using Attagraph software (Attagene).
As for `FC(F)(F)C(F)(F)C(F)(F)Br`, the result was inactive. The same measure, in the same setting: the entry for `O=S(=O)(O)c1cc(S(=O)(=O)O)c2ccc3c(S(=O)(=O)O)cc(S(=O)(=O)O)c4ccc1c2c43` is “inactive”; for `NCC1CCCC(CN)C1` (stereo not given) it is “inactive”; for `C=C(C)C(=O)OCCOC(=O)C(=C)C` it is “inactive”. Take `CCCCCCCCCc1ccc(OCCO)cc1`: the compound was classed as inactive. Take `CO[Si](CCC1CCC2OC2C1)(OC)OC` (stereo not given): the call was inactive.

For the compound `CN1CCN(C)CC1`, the compound was classed as inactive. Turning to `O=S(=O)(OCCOC(F)(F)F)C(F)(F)F`, the outcome was inactive. For the compound `C=CC(C)(CCC=C(C)C)OC(=O)C=Cc1ccccc1` (stereo not given), the result was inactive. Still for that read-out and setting: the value for `CC1(C)COCN1` was “inactive”; that for `CC1CCC(CO)CC1` (stereo not given) was “inactive”; that for `Cc1cc(CCN2CCN(c3nsc4ccccc34)CC2)cc2c1NC(=O)CC2(C)C` was “inactive”. Turning to `COC(C)(C)CC(C)=O`, the call was inactive. Consider `OCCCS`, for which the call was inactive.

Consider `C=CC(=O)OCCOC1C2CCC1C1CC=CC12` (stereo not given), for which the compound was classed as inactive.

Take `CCOC(=O)COc1cc(-n2ncc(C(F)(F)F)c(C)c2=O)c(F)cc1Cl`: the compound was called inactive. As usually defined, the AC50 is the concentration giving half of the maximal activity seen. With `CC(=O)C1(C)CC2=C(CCCC2(C)C)CC1C` (stereo not given), the half-maximal activity concentration (AC50) is 158 µM (active). Regarding `CCCCCCS`, the compound was called inactive. With `O=C(Cl)c1ccc(Cl)cc1Cl`, the call was inactive. On to `O=C(Cl)C(F)(F)C(F)(F)C(F)(F)C(F)(F)C(F)(F)C(F)(F)F`, for which the result was inactive. The same measure, in the same setting: the entry for `Oc1ccc2ccccc2c1` is “inactive”. For the compound `COCCOC[C@H](CC1(C(=O)NC2CCC(C(=O)O)CC2)CCCC1)C(=O)Oc1ccc2c(c1)CCC2` (stereo not given in full), the result was inactive. With `N#Cc1ccc(C(c2ccc(C#N)cc2)n2cncn2)cc1`, the call was inactive.

Regarding `O=C1CCCCCCCCCCCC(=O)OCCO1`, the result was inactive. For `O=C(O)C(F)(F)C(F)(F)C(F)(F)OC(F)(C(F)(F)F)C(F)(F)F`, the compound was called inactive.

As for `FC(F)(F)C(F)(F)C(F)(F)C(F)(F)C(F)(F)CCI`, the call was inactive. Consider `COc1ccccc1OCC(O)CO` (stereo not given), for which the compound was classed as inactive. On to `Cc1cc(C)c(S(=O)(=O)O)cc1N=Nc1cc(S(=O)(=O)O)c2ccccc2c1O`, for which the call was inactive. Consider `C=C(C)C(=O)OCC(F)(F)C(F)(F)C(F)(F)F`, for which the outcome was inactive.

As for `OCc1cccc(Oc2ccccc2)c1`, the outcome was inactive.

As to `O=S1(=O)CC(Cl)(Cl)C(Cl)(Cl)C1`, the result was inactive. Consider `OCC(F)(F)C(F)(F)C(F)(F)C(F)(F)C(F)(F)C(F)(F)F`, for which the compound was called inactive. As for `OCC(F)(F)C(F)(F)C(F)(F)C(F)(F)C(F)(F)C(F)(F)C(F)(F)C(F)(F)C(F)(F)C(F)(F)C(F)(F)F`, the outcome was inactive. As for `CCc1cccc(CC)c1`, the outcome was inactive. Consider `O=P(O)(O)CCC(F)(F)C(F)(F)C(F)(F)C(F)(F)C(F)(F)C(F)(F)F`, for which the outcome was inactive. For the compound `NC(=O)C(F)(F)C(F)(F)C(F)(F)C(F)(F)C(F)(F)C(F)(F)C(F)(F)F`, the result was inactive. Same read-out and setting: the value for `NC(=O)C(F)(F)C(F)(F)C(F)(F)C(F)(F)C(N)=O` was “inactive”. Take `N#CSCSc1nc2ccccc2s1`: the outcome was inactive. For the compound `C=C1CC[C@H]2O[C@]2(C)CC[C@@H]2[C@@H]1CC2(C)C`, the call was inactive. For the compound `C[C@H]1C[C@@H]2[C@H]([C@@H](O)C[C@@]3(C)[C@H]2CC[C@]3(O)C(=O)CO)[C@@]2(C)C=CC(=O)C=C12`, the call was inactive.
